Assay outcomes as filed in PubChem BioAssay.
Pf growth 48h: Primary qHTS for delayed death inhibitors of the malarial parasite plastid, 48 hour incubation | P. falciparum luciferase growth in erythrocytes, 48 h | 310,000 tested, 5.9% active | Potency, µM (series often up to 28.7 µM), inactives show at the highest dose activity change, negative = inhibition, hits mostly inhibitors; note: % is set by controls: 0 for no effect and ±100 for the full control effect
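Growth was read as firefly luciferase luminescence after a 48 h, 37 C, 5% CO2 exposure of compounds to reporter-bearing P. falciparum cultures (0.1% parasitemia, 2% hematocrit final) in Albumax-supplemented RPMI 1640.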
SARS PLP yeast: qHTS of Yeast-based Assay for SARS-CoV PLP | S. cerevisiae expressing SARS-CoV PLpro, growth rescue | Potency, µM (series often up to 32.9 µM), inactives show top-dose activity, positive = growth rescue, hits mostly activators | 330,000 tested, 0.19% active | AID 485353, 2010; calls by dose curve; note: 0% is about no effect; nearly all actives have a fitted effect of over 55% in size
Sm TGR block: qHTS Assay for the Inhibitors of Schistosoma Mansoni Peroxiredoxins; purified TGR, DTNB reduction, TNB absorbance 405 nm; Potency, µM (series often up to 114 µM), for the others: top-dose activity change, negative = inhibition, actives largely listed as inhibitors; 360,000 tested, 3% active; AID 485364, 2010; note: % is set by controls: 0 for no effect and ±100 for the full control effect; nearly all actives have a fitted effect of over 60% in size
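Kinetic colorimetric format: TGR-catalysed, NADPH-driven DTNB reduction monitored via TNB absorbance. Enzyme dispensed at 20 nM; compound exposure 15 min at room temperature before reaction start.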
Pf growth 96h: Primary qHTS for delayed death inhibitors of the malarial parasite plastid, 96 hour incubation. AID 504834, 2011. P. falciparum luciferase reporter growth, 96 h. 320,000 tested, 6.9% active. Potency, µM (series often up to 28.7 µM), for the others: at the highest dose activity change, negative = inhibition, hits mostly inhibitors; note: % is set by controls: 0 for no effect and ±100 for the full control effect
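Compounds incubated with erythrocytes infected by luciferase-expressing P. falciparum (2% hematocrit, 0.05% parasitemia final) for 96 hours, 37 C in 5% CO2. Growth inhibition scored as decreased luciferase luminescence.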
Active calls of the source: *; ? = inconclusive; . = no result given; [ ] = remark or other dose. Rows were chosen to be rich in hits. Some 12% of all compounds tested hit in one or more screens of this group. Unless noted, calls come from the whole dose curve; as a rule, active = well fitted curve in the direction sought with a large enough effect; inconclusive = small, poorly fitted or top-dose-only effect, or another doubt; inactive = no such curve, though single readings can be large; an effect the other way counts as inactive or inconclusive. Potency is the fitted concentration of half-maximal effect.

SMILES	Pf growth 48h	SARS PLP yeast	Sm TGR block	Pf growth 96h
CCN(CC)c1ccc(S(=O)(=O)N2CCOCC2)cc1NC(=O)CSc1nnc(N)s1	?	-3.0%	-6.6%	?
CC(C)(C)n1nnnc1C(c1ccc(F)cc1)N(Cc1ccc(F)cc1)Cc1ccco1 (stereo unspecified)	?	-20.1%	-28.7%	-16.0%
O=C(NCCc1ccccn1)c1n[nH]c(=O)c2ccccc12	25.4%	0.8%	0.9%	13.1µM*
c1ccc(C[C@H]2CN=C(Nc3ccccc3)N2CCCC2CCCC2)cc1	?	2.7%	10.6%	?
CC(=O)Nc1cccc(NC(=O)CSc2cn(CC(=O)N(C(C)C)C(C)C)c3ccccc23)c1	.	.	1.3%	.
COc1ccccc1C1NC(=O)c2ccccc2O1 (stereo unspecified)	10.4%	4.0%	2.5%	?
COc1ccccc1-c1nn(CCC(=O)Nc2ccccc2)c2nc(C)cc(C)c12	.	.	-0.3%	.
CCc1ccc2[nH]c(=O)c(CN(Cc3ccccc3OC)Cc3nnnn3Cc3ccco3)cc2c1	4.65µM*	0.2%	?	?
COc1cccc(NC(=S)/C(=C(\[O-])c2ccc(C)c([N+](=O)[O-])c2)[n+]2ccccc2)c1	-14.7%	-2.3%	?	.
C[C@@]12C(=O)Nc3ccc(Cl)cc3C(=O)N1[C@H]1c3ccccc3OC[C@@H]1[C@@H]2c1ccccc1	13.1µM*	-0.8%	-12.5%	10.4µM*
Cc1cccc2sc(NC(=O)C3CC3)nc12	30.9%	.	1.6%	32.3%
O=C(c1ccc(CS(=O)(=O)c2c(Cl)cccc2Cl)o1)N1CCCC1	.	0.2%	35.5µM*	-18.0%
CCOC(=O)c1cc(-c2ccccc2)sc1NC(=O)CC	5.22µM*	-4.8%	1.9%	2.33µM*
Clc1ccc(-c2cn(-c3ccccc3)c3[n+]2CCS3)cc1	?	0.9%	4.9%	33.6%[5.75 µM]
COc1ccc(C(C(=O)NC(C)(C)C)N(C(=O)CCC(=O)Nc2cc(C)on2)c2cccc(C)c2C)cc1 (stereo unspecified)	?	-0.3%	-0.3%	?
CCOC(=O)c1c(C)[nH]c(C(=O)Nc2cc(OCC)c(N3CCOCC3)cc2OCC)c1C	2.94µM*	-3.6%	2.7%	14.7µM*
COc1ccc(-c2oc3ncn4nc(-c5ccccc5OC)nc4c3c2-c2ccc(OC)cc2)cc1	.	.	-9.6%	.
CC(C)N(C(=O)Cn1cc(S(=O)(=O)Cc2ccc(Br)cc2)c2ccccc21)C(C)C	.	.	2.3%	.
O=C(NCc1ccco1)c1cc(S(=O)(=O)N2CCCC2)ccc1Cl	-9.0%	-2.5%	-11.8%	1.6%
CC(C)N(Cc1nccn1C)C(=O)CC1C(=O)NCCN1Cc1ccc(F)c(F)c1 (stereo unspecified)	-2.6%	7.8%	-27.8%	-1.4%
CC(=O)Nc1ccc(S(=O)(=O)Nc2cc(Cl)ccc2N2CCOCC2)cc1	.	3.7%	.	.
Cc1ccc(Oc2cc(NN3CCCCC3)c([N+](=O)[O-])cc2[N+](=O)[O-])c(Cl)c1	?	-15.0%	-13.8%	13.1µM*
COc1ccc(CNS(=O)(=O)c2c(C(=O)N3CCCCC3)c(C)n(C)c2C)cc1	11.5%	1.5%	-6.2%	33.1%
CCOC(=O)N1CCC(C(=O)NNC(=O)c2ccc(Cl)cc2Cl)CC1	17.4%	-0.4%	-7.0%	10.4µM*
CCOC(=O)c1ccc(-c2csc(NC(=O)CN3CCC(C)CC3)n2)cc1	?	-1.4%	1.3%	?
SMILES	Pf growth 48h	SARS PLP yeast	Sm TGR block	Pf growth 96h
CC(=O)CCS(=O)(=O)c1ccc(Oc2ccc(S(=O)(=O)CCC(C)=O)cc2)cc1	-24.2%	5.5%	10µM*	?
CN(C)C/C=C(\c1ccc(Br)cc1)c1cccnc1	14.7µM*	.	-3.8%	?
Cc1ccc(C(=O)n2nc(C)c(S(=O)(=O)N3CCCCCC3)c2C)cc1C	.	.	1.3%	.
O=C(Nn1cnc2ccccc2c1=O)c1ccc(Cl)c([N+](=O)[O-])c1	24.3%	0.5%	44.3%	?
CCc1ccc(NCc2cc3ccc(OC)cc3n(CC(=O)Nc3cccc(Cl)c3C)c2=O)cc1	.	.	-3.0%	.
COc1ccc(CCNC(=S)N2CCN(S(=O)(=O)c3ccccc3F)CC2)cc1	13.1µM*	-9.1%	-3.8%	?
Cc1[nH]c2ccccc2c1SCC(=O)N1CCC(C)CC1	5.5%	-2.6%	16.8%	-17.6%
CCn1c(COc2ccccc2C)nnc1SCC(=O)N1CCCCC1	?	2.0%	17.4%	7.38µM*
Cc1ccc(-n2c3c(cc(-c4nc(-c5ccc(Cl)cc5)cs4)c2=O)C(=O)CC(C)(C)C3)cc1C	.	.	6.7%	.
COc1ccc(Cl)cc1NC(=O)N1CCN(c2ccccc2OC)CC1	6.57µM*	-3.1%	2.4%	?
